Measured values reported in PubChem BioAssay (NCATS).
Inconclusive results are not listed. Calls of active or inactive are those of the source. Unless noted, the call rests on the fitted dose curve; in most records, active means well fitted curve in either direction with a large enough effect (not every such curve was filed as active); inconclusive means small, poorly fitted or top-dose-only effect, or another doubt; inactive means flat fitted curve, though single readings scatter.

Legend:
[1] = target: Lysosomal acid glucosylceramidase (Homo sapiens) (UniProt P04062); experiment: Glucocerebrosidase-p2 (AID 348; in the data active means potency below about 10 µM; further: potency means the concentration at half of the fitted maximal effect); conditions: purified GBA, blue fluorogenic substrate, 40 min
In short: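 Compounds titrated from 0.6 nM upwards against 0.2 nM enzyme in pH 5.9 citric acid/KH2PO4, taurocholate, tween-20; blue fluorogenic substrate 80 uM, 40 min room temperature, stopped and read Ex 365/Em 440 for AC50.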

[2] = AP1 Signaling Pathway (AID 357); conditions: ME-180 AP-1-bla reporter, EGF-induced, beta-lactamase ratio, 5 h; at 7.69 µM (top of the series) unless noted;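 further: ME-180 reporter cells stimulated with EGF at its EC50 level; on the % scale 0 is the no-effect control and ±100 the full control effect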
In short: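 In this screen, ME-180 cells in Opti-MEM with 0.5% dialyzed FBS received EC50 EGF and compound titrations for 5 h. AP-1 reporter beta-lactamase was detected via CCF4 ratio, giving AC50 for positive and negative modulators.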

[3] = NFAT Signaling Pathway (AID 444); conditions: Jurkat NFAT-bla M1, carbachol, beta-lactamase ratio, 5 h; at 7.69 µM (top of the series) unless noted;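 further: carbachol stimulus at about its EC50 of 1 µM final; on the % scale 0 is the no-effect control and ±100 the full control effect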
In short: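 Jurkat cells carrying an NFAT-driven β-lactamase reporter and co-transfected muscarinic M1 receptor were treated with compound plus carbachol (1 uM final, an EC50 level) for 5 h at 37 °C. CCF4 loading followed for 1 h at RT; 460/530 nm ratio gave %activity.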

[4] = Stat Signaling Pathway (AID 446); conditions: ME-180 SIE beta-lactamase reporter, IL-6 stimulated, 5 h; at 7.69 µM (top of the series) unless noted;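 further: ME-180 cervical cancer cells given 40 pM IL-6 alongside compound; SIE-controlled beta-lactamase reporter measured as 460/530 nm FRET emission ratio; on the % scale 0 is the no-effect control and ±100 the full control effect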
In short: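 ME-180 SIE-bla cells; overnight plating; cpd + IL-6 40 pM, 5 h, 37 C; LiveBLAzer 2.5 h RT; 460/530 nm emission ratio. Normalized to 300 pM IL-6 and 125 nM JAK inhibitor controls.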

[5] = target: Glucocorticoid receptor (Homo sapiens) (UniProt P04150); experiment: GR-EFC Redistribution (AID 451; calls by dose curve; further: potency means the concentration at half of the fitted maximal effect); conditions: CHO-K1 GR-EFC translocation, beta-gal luminescence, 2 h
In short: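 CHO-K1 cells stably expressing nuclear-localized β-gal enzyme acceptor and GR fused C-terminally to the enzyme donor fragment; ligand-driven nuclear translocation restores β-gal by complementation. Compounds titrated up to 46 uM final, 2 h at 37 °C; luminescence read.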

[6] = target: Mitogen-activated protein kinase 10 (Mus musculus) (UniProt Q61831); experiment: JNK3 AlphaScreen Assay (AID 530); conditions: JNK3 lysate, c-Jun phosphorylation; series mostly up to 57.1 µM;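 further: kinase came from lysate of stimulated human HepG2 cells; signal reports phosphorylation of biotinylated GST-cJun 1-79 at Ser73 with 10 µM ATP; on the % scale 0 is the no-effect control and ±100 the full control effect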
In short: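 JNK3 came from HepG2 lysates pre-activated with IL-1beta and TNF-alpha and phosphorylated biotinylated GST-cJun (1-79) at 10 uM ATP, pH 7.6, room temperature. Compounds were titrated. AlphaScreen signal used anti-phospho-cJun (Ser73) antibody.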

[7] = target: 3',5'-cyclic-AMP phosphodiesterase 4B (Homo sapiens) (UniProt Q07343); experiment: qHTS Assay for Inhibitors of PDE-IV (AID 607; active means well fitted activation curve with a large enough effect in the main read-out, with a control signal flat, not every such curve was filed as active; further: % of control where 0% means no effect); conditions: HEK293 ACTOne CNG channel cells, membrane potential fluorescence; series mostly up to 22.9 µM
In short: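 ACTOne HEK293 cells carry a modified cAMP-gated CNG channel and express endogenous PDE4; plated 1000 cells/well, compounds up to 22.9 uM final. Membrane-potential dye fluorescence (ex 535/em 590) was read; parental cells received 10 uM forskolin + 100 uM RO 20-1724.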

[8] = qHTS Assay for Lipid Storage Modulators (AID 1519; calls by dose curve); conditions: Drosophila S3 cells, BODIPY lipid droplet/cell ratio, laser cytometry, cells loaded with oleic acid; for activity change, negative = inhibition: at 57.5 µM (top of the series)
In short: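 Cells seeded at 5,000 per well were treated with compounds over a concentration series and loaded with oleic acid (400 uM, as added). Lipid droplet fluorescence (488 nm excitation, 500-530 nm channel) was read by laser-scanning cytometry and normalized to 20 uM Triacsin C.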

[9] = Primary qHTS for small molecule stabilizers of the endoplasmic reticulum resident proteome: Secreted ER Calcium Modulated Protein (SERCaMP) assay (AID 1508630; active means well fitted inhibition curve with a large enough effect; further: on the % scale 0 is the no-effect control and ±100 the full control effect); conditions: SH-SY5Y GLuc-SERCaMP (Gaussia luciferase released on ER calcium loss) secretion, thapsigargin, luminescence; series mostly up to 38.4 µM
In short: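 GLuc-SERCaMP-expressing SH-SY5Y cells, pretreated 16 h with compound, are challenged with thapsigargin to empty ER calcium stores; after 4 h, coelenterazine is added directly to the medium and luminescence is imaged.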

[10] = measured here: cell count channel max response
[11] = measured here: lipid channel max response

Chain of 3',5'-cyclic-AMP phosphodiesterase 4B (Homo sapiens) (Q07343 whole entry, looked up): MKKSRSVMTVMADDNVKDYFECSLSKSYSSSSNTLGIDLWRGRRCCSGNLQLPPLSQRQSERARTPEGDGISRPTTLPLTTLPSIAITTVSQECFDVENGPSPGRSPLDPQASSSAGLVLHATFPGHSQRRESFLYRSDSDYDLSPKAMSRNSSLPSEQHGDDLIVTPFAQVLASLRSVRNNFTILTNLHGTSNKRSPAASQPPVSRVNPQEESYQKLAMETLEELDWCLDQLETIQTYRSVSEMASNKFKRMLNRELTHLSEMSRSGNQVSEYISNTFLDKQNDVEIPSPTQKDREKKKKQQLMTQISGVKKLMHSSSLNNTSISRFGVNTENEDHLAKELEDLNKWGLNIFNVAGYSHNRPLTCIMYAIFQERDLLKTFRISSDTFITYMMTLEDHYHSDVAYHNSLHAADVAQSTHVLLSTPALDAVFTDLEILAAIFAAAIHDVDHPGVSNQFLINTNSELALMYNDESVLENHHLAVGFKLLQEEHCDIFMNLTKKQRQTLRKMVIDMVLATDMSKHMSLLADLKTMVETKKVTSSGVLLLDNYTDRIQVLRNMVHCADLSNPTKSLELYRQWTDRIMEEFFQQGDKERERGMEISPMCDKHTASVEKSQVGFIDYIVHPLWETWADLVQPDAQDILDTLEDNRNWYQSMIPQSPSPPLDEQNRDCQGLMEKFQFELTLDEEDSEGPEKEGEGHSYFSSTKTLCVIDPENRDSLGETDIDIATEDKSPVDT
Chain of Lysosomal acid glucosylceramidase (Homo sapiens) (P04062 whole entry, looked up): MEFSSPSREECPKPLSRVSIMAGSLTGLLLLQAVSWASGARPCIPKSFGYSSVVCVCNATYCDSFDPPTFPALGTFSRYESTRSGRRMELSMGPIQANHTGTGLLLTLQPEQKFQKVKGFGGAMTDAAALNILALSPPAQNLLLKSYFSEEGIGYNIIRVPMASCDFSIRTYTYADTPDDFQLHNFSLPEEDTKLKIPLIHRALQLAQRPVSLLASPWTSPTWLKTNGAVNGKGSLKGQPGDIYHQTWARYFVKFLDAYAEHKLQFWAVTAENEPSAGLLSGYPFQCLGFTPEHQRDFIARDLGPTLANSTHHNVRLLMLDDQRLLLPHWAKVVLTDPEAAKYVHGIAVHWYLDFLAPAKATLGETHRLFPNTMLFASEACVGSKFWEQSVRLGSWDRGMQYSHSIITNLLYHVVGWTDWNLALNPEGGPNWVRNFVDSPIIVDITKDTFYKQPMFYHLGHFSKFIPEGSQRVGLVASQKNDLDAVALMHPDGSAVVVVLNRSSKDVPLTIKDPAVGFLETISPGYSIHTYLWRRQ
Chain of Glucocorticoid receptor (Homo sapiens) (P04150 whole entry, looked up, the tested form may be a part): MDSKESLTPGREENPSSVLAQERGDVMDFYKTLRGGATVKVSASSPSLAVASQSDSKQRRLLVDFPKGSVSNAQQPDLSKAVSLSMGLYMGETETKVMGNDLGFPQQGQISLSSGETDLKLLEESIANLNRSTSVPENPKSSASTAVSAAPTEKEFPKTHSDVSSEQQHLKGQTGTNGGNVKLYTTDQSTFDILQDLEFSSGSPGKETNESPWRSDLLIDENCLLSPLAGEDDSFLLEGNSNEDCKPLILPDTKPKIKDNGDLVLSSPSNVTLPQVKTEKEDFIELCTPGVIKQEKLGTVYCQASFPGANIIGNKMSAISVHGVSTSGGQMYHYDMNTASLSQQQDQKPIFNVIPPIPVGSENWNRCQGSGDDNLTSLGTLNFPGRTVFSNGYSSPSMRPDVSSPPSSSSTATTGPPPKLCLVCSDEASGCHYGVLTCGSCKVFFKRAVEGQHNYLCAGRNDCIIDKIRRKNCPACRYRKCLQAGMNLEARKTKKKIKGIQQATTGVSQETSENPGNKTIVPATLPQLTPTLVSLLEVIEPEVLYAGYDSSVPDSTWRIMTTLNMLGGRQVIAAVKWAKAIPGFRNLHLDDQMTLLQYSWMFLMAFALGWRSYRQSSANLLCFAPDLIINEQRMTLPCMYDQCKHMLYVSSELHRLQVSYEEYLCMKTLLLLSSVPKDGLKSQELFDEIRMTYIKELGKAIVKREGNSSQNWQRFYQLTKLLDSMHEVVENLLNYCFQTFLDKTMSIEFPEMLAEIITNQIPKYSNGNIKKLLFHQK

| SMILES | Potency [1] | activity change, negative = inhibition [2] | activity change, negative = inhibition [3] | activity, negative = inhibition [4] | Potency [5] | Potency [6] | Potency [7] | activity change, negative = inhibition [8] | max response [8, 10] [%] | max response [8, 11] [%] | outcome [9] |
| --- | --- | --- | --- | --- | --- | --- | --- | --- | --- | --- | --- |
| Cc1noc(C)c1C(=O)N1CCC[C@@]2(CCN(C(=O)Nc3cccc(C#N)c3)C2)C1 | > 11.4 µM (inactive) | -3.34% (inactive) | 5.42% (inactive) | -8.01% (inactive) | > 46 µM (inactive) | inactive | inactive | 5.85% (inactive) | 14.6 | 24.7 | inactive |
| O=C(c1cccc(F)c1)N1CCC[C@@]2(CCN(Cc3ccccc3)C2)C1 | > 11.4 µM (inactive) | -3.14% (inactive) | -11.7% (inactive) | 9.35% (inactive) | > 46 µM (inactive) | inactive | inactive | -0.915% (inactive) | 11.6 | 12 | inactive |
| COCC(=O)N1CCC[C@@]2(CCN(C(=O)Nc3ccccc3)C2)C1 | > 11.4 µM (inactive) | -5.16% (inactive) | 1.53% (inactive) | -3% (inactive) | > 46 µM (inactive) | inactive | inactive | 5.08% (inactive) | 3.08 | 10.8 | inactive |
| COc1ccc(NC(=O)N2CC[C@@]3(CCCN(C(C)=O)C3)C2)cc1 | > 11.4 µM (inactive) | -3.83% (inactive) | 13.8% (inactive) | 6.12% (inactive) | > 46 µM (inactive) | inactive | inactive | 5.28% (inactive) | 4.36 | 12 | inactive |
| COc1ccc(C(=O)N2CCC[C@@]3(CCN(Cc4ccncc4)C3)C2)cc1 | > 11.4 µM (inactive) | -9.73% (inactive) | 4.96% (inactive) | 2.52% (inactive) | > 46 µM (inactive) | inactive | inactive | 5.81% (inactive) | 16.4 | 25.6 | inactive |
| O=C(c1csnn1)N1CCC2(CCCN(c3cccc(-c4ccccc4)c3)C2)CC1 | > 11.4 µM (inactive) | -12.3% (inactive) | -13.8% (inactive) | -5.72% (inactive) | > 46 µM (inactive) | inactive | inactive | -16.4% (inactive) | 9.62 | -3.2 | inactive |
| COc1ccc(C(=O)N2CCC[C@@]3(CCN(c4ccccn4)C3)C2)cc1 | > 11.4 µM (inactive) | -10.4% (inactive) | -4.97% (inactive) | -7.47% (inactive) | > 46 µM (inactive) | inactive | inactive | 5.2% (inactive) | 13.5 | 23.4 | inactive |
